These results are taken from PubChem BioAssay (NCI).

This is part of a sample that, as a whole, favours compounds with a hit. Of some 79,000 tested, about 15% had one in any assay. Unmarked numbers belong to inactive results. Activity calls are given as the source filed them. No stated cut-off is given here; in the data, active means growth inhibition above about 70%; inactive means the rest. Where a SMILES comes first, the peptide text is derived from it. The star is where a group is joined. Boc = CC(C)(C)OC(=O)*

Test [1] in a line: NCI Yeast Anticancer Drug Screen. Data for the rad50 strain (AID 155).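 Further: 0% = growth of vehicle-only cultures of the same strain.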 As to conditions: S. cerevisiae rad50 strain growth inhibition; at 50.0 µM; active compounds read high. The method, boiled down:
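Readout: growth inhibition relative to vehicle-treated cultures. Compound exposure was carried out in a genetically defined yeast strain deficient in DNA damage repair.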

Test [2] in a line: NCI Yeast Anticancer Drug Screen. Data for the mec2-1 strain (AID 157). As to conditions: S. cerevisiae mec2-1 strain, at 50.0 µM, active compounds read high. In outline: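 Test agents were screened against the mec2-1 yeast strain, with defined DNA repair or cell cycle alteration. Growth was scored as inhibition against vehicle-only controls.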
A short description of test [3]: NCI Yeast Anticancer Drug Screen. Data for the sgs1 mgt1 strain (AID 161).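 Further: 0% = growth of cultures given vehicle only.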 As to conditions: S. cerevisiae sgs1 mgt1 strain, at 50.0 µM, active compounds read high. The method, boiled down:
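Test agents were incubated with a DNA-repair-mutant yeast strain. Growth was then read and compared against vehicle-treated controls.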

Test [4] in a line: NCI Yeast Anticancer Drug Screen. Data for the cln2 rad14 strain (AID 165).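 Further: 0% = growth equal to vehicle treated cultures.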 As to conditions: S. cerevisiae cln2 rad14 strain, at 50.0 µM, active compounds read high. The method, boiled down:
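Growth of compound-exposed yeast (cln2 rad14 genotype) measured and expressed as inhibition relative to vehicle.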

Test [5] is described as follows: NCI Yeast Anticancer Drug Screen. Data for the bub3 strain (AID 167). As to conditions: S. cerevisiae bub3 mutant strain, at 50.0 µM, active compounds read high. The method, boiled down: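 Readout: yeast growth inhibition, expressed relative to vehicle-only wells. The test organism is a mutant strain from a panel with lesions in DNA repair or checkpoint genes.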
Test [6] is described as follows: NCI Yeast Anticancer Drug Screen. Data for the mlh1 rad18 strain (AID 175). As to conditions: S. cerevisiae mlh1 rad18 strain growth inhibition; at 50.0 µM; active compounds read high. The method, boiled down:
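In this whole-cell yeast screen, a strain with altered DNA damage repair is challenged with compound, and its growth is measured against matched vehicle-treated controls.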

As for `Cc1cc2c(c(C(=O)NCCC(=O)N[C@@H](C)C(=O)OCc3ccccc3)c1)Oc1c(cc(C)cc1C(=O)NCCC(=O)N[C@@H](C)C(=O)OCc1ccccc1)S2`, the growth inhibition in test [1] was 24%; in test [2], 10.8%; in test [3], 30.1%; in test [4], 28.8%; in test [5], -9.8%; in test [6], 27.1%.
Regarding `C/C=C1\C(=O)OC2CCN3CCC(COC(=O)C(C)(O)C(C)C1O)C23` (stereo not given), the growth inhibition in test [1] is 11.2%; in test [2], -7.65%; in test [3] it was -24.6%; in test [4], -13.7%; in test [5], -46.5%; in test [6] it was -60.2%.
Turning to `CC(NC(=O)C(NC(=O)OC(C)(C)C)C(C)C)C(=O)N1CCCC1C(=O)O` (stereo not drawn) (Boc-Val-Ala-Pro-OH; configuration not given here), the growth inhibition is -38.4% in test [1]; -52.5% in test [2]; -41% in test [3]; -28.7% in test [4]; -20.6% in test [5]; -38.4% in test [6].
As for `CC=C(c1ccccc1)c1ccccc1`, the growth inhibition in test [1] is -34%; in test [2], -25.2%; in test [3] it was -13.7%; in test [4], -10%; in test [5], -3.3%; in test [6], -15.2%.
As for `CC1CCC2CC(=O)C(Br)CC2(C)C1C` (stereo not given), the growth inhibition in test [1] is 23.6%; in test [2], -8.95%; in test [3], 9.75%; in test [4], -5.35%; in test [5], -3.95%; in test [6] it was 7.45%.
`NC(=S)NNC(=O)C(Cc1ccccc1)NC(=O)OCc1ccccc1` (stereo not given): the growth inhibition was 1.75% in test [1]; 17.7% in test [2]; 22.9% in test [3]; -7.6% in test [4]; 15.7% in test [5]; 11.4% in test [6].
On to `C[N+]1(Cc2ccccc2)CCC(=O)CC1`, for which the growth inhibition in test [1] is 4.05%; in test [2], -12.9%; in test [3], -7.1%; in test [4], -13.1%; in test [5] it was 10.9%; in test [6], -13.8%.
In the case of `CCCCCCCCCCCCCCCCC(CCCCCCCCCCCCCCCC)c1ccccc1`, the growth inhibition was 35.2% in test [1]; -0.65% in test [2]; 13.4% in test [3]; -18.1% in test [4]; 4.05% in test [5]; 18.6% in test [6].
In the case of `CCC(=O)c1ccc(OC(C)=O)cc1`, the growth inhibition in test [1] was 36%; in test [2], -4.75%; in test [3] it was -4.85%; in test [4], -23.4%; in test [5], 5.7%; in test [6], 4.65%.
On to `C/C(CC(=O)Nc1ccc(C)c(C)c1)=N\NC(N)=O`, for which the growth inhibition in test [1] is -31.9%; in test [2], -28.6%; in test [3], -0.7%; in test [4], -5.35%; in test [5] it was -22%; in test [6], -24.2%.
For `COc1ccc2c(c1)C(C)(C(N)=O)CCC2` (stereo not given), the growth inhibition in test [1] is 3.25%; in test [2] it was 4.8%; in test [3], 3.7%; in test [4], 5.5%; in test [5], -12.2%; in test [6] it was -13.2%.
For `CCCCNC(=S)C(=S)NCCCC`, the growth inhibition in test [1] was 10.7%; in test [2], -0.3%; in test [3], 0.05%; in test [4], 26.9%; in test [5], 17.4%; in test [6] it was -11.2%.
Regarding `CCOC(=O)CCCNc1cc(OC)cc2cccnc12`, the growth inhibition in test [1] is -7.4%; in test [2], -23.9%; in test [3] it was -2.6%; in test [4], -48.8%; in test [5], 19.8%; in test [6], -8.7%.
`CCOCC(=O)NC1Cc2cc(OC)c(OC)cc2C1O` (stereo not given): the growth inhibition is -29.8% in test [1]; -6.2% in test [2]; 0.1% in test [3]; -17.1% in test [4]; 2.15% in test [5]; 15.6% in test [6].
Consider `Cn1c(=O)c2c(nc3sc4nc5ccccc5nc4n32)n(C)c1=O`, for which the growth inhibition in test [1] is -9.7%; in test [2], -15.9%; in test [3], -5.45%; in test [4], -25.4%; in test [5], -30.4%; in test [6], 13.1%.
As to `C[n+]1c(-c2ccc(/C=N/NC(=O)C(=O)N/N=C/c3ccc(-c4cn5ccsc5[n+]4C)cc3)cc2)cn2ccsc21`, the growth inhibition was 85.5% (active) in test [1]; 88% (active) in test [2]; 86.8% (active) in test [3]; 76.6% (active) in test [4]; 88.7% (active) in test [5]; 86.5% (active) in test [6].
Take `C/C(CC(=O)Nc1ccc(C)c(C)c1)=N\NC(N)=S`: the growth inhibition in test [1] is -13.8%; in test [2] it was -6.1%; in test [3] it was 1.45%; in test [4] it was 18.2%; in test [5] it was 0.05%; in test [6], -2.4%.
With `CCOC(=O)NN(C/C(Cl)=C/Cl)C/C(Cl)=C/Cl`, the growth inhibition is -2% in test [1]; -0.95% in test [2]; 0.4% in test [3]; -46.8% in test [4]; 7.35% in test [5]; -5.55% in test [6].
Regarding `N#CC(C(=O)CCC(=O)C(C#N)c1c(Cl)cccc1Cl)c1c(Cl)cccc1Cl` (stereo not given), the growth inhibition in test [1] was -18.3%; in test [2], 7.3%; in test [3], -12.5%; in test [4], -41.5%; in test [5] it was 6.55%; in test [6], -11.1%.
Take `N#CC(=Nc1cc(Cl)cc(Cl)c1)C1=C(O)c2ccccc2C1=O`: the growth inhibition in test [1] is 5.75%; in test [2], 0.6%; in test [3], 30.1%; in test [4], 14.1%; in test [5] it was 35.9%; in test [6] it was 11%.
